HIF-2a inh = blocks HIF-2a reporter activity | 786-0 RCC cells HIF-2a reporter, luciferase luminescence, overnight | inhibition, % at 18.8 µM | actives 0.72% (n = 360,000) | AID 624352;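 active = inhibition of the luminescence signal of 40% or more relative to plate controls, in a single-dose primary screen at 18.75 µM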
LMP1 NFkB inh = Epstein-Barr LMP1 NF-kappaB reporter inhibition. inhibition, % at 12.5 µM. LMP1-induced NF-kappaB luciferase reporter cells, luminescence. actives 0.69% (n = 350,000); in the data active = inhibition above about 41%;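 note: 0% = neutral control wells and 100% = reference inhibitor control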
TWEAK-Fn14 inh = TWEAK-Fn14 signaling inhibition. inhibition, % at 10 µM. actives 2% (n = 360,000). TWEAK-stimulated Fn14 reporter cells, luciferase luminescence, 8 h; in the data active = inhibition above about 50%
TROY signal inh = inhibitors of TROY-dependent NF-kB signaling | Q293 LMP1-TROYcd NF-kB luciferase reporter, 4 h | inhibition, % at 10 µM | actives 0.98% (n = 360,000) | AID 1347056;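 active = compounds whose plate-normalised and pattern-corrected inhibition of the luciferase reporter signal at the single screening dose is 50% or more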
Shn3 inh set2 = inhibitors of Schnurri-3 3'UTR reporter in osteoblasts. actives 0.52% (n = 360,000). inhibition, % at 12.5 µM. AID 588674. Clone20 osteoblast Shn3 3'UTR firefly luciferase, 24 h;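 active = mean inhibition of at least 75% with every replicate also reaching 75%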;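 note: 0% = median of neutral control wells and 100% = pilot-screen positive control compound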
MITF TRPM1 inh = reduces MITF-dependent TRPM1 promoter luciferase signal. SK-MEL-5 TRPM1 promoter luciferase, 24 h. inhibition, % at 12.5 µM. actives 0.83% (n = 330,000). AID 488899;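 active = mean inhibition across replicates of 60% or more, whatever share of single replicates reaches that level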
Mdm2-MdmX confirm = confirmation of inhibitors of human Mdm2/MdmX interaction, set 2; SaOS-2 split-luciferase Mdm2/MdmX complementation, luminescence; shares compounds with HIF-2a inh; actives 99% (n = 740); AID 504601; inhibition, % at 8 µM;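 active = mean inhibition of the luminescence signal across two replicates at or above 26 percent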
Target sequence (O15151 whole entry, looked up): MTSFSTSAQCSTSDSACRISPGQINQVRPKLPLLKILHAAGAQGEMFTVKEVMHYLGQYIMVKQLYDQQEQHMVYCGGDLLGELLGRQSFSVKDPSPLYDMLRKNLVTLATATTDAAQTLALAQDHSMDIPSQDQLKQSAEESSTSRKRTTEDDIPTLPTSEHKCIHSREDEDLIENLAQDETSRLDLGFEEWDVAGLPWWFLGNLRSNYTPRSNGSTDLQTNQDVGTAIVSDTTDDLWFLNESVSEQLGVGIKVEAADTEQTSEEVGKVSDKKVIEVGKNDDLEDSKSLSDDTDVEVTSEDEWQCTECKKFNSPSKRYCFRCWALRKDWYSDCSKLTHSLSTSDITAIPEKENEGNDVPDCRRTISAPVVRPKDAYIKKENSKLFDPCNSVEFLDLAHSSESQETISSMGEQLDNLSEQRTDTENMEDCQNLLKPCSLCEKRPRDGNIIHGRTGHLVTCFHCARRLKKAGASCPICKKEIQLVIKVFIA
Target sequence (Q00987 whole entry, looked up): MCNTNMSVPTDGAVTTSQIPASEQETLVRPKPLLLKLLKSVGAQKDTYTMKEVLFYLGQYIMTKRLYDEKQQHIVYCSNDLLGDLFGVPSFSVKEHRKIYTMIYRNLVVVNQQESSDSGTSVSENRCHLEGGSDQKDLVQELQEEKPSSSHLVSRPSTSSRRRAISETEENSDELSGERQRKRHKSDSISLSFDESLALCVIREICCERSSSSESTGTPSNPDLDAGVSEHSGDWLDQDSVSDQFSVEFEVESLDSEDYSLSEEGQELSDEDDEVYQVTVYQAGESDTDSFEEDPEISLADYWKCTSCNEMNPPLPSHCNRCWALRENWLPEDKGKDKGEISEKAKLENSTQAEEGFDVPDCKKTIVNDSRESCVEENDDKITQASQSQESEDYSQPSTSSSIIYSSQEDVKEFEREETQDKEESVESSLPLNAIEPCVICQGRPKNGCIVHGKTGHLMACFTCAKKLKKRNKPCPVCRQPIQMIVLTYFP
HIF-2a conf = HIF-2a inhibition, single concentration confirmation; shares compounds with HIF-2a inh; 786-0 RCC cells, HIF-2a luciferase reporter luminescence, overnight; inhibition, % at 18.8 µM; actives 56% (n = 1,800); AID 651580;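 active = mean inhibition across four replicates of at least 40 percent at the single tested concentration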
HIF-1a cs = inhibits HIF-1a reporter, a counter-screen for HIF-2a inhibitors; shares compounds with HIF-2a inh; MiaPaCa-2 HIF-1a luciferase reporter, desferoxamine, overnight; inhibition, % at 18.8 µM; actives 72% (n = 1,800);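 active = mean inhibition of the reporter signal across four replicates at the single tested dose of 50% or more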
An asterisk follows results filed as active. Shown are actives, neighbours in structure and some others; about 3.4% of the full set was active somewhere.

How did CC12CCC(=O)N1C(C(=O)N1CCN(c3ccc(C(F)(F)F)cc3[N+](=O)[O-])CC1)CS2 (stereo not drawn) do in these assays?
HIF-2a inh: 2.9; LMP1 NFkB inh: -13.4; TWEAK-Fn14 inh: 16.2; TROY signal inh: 11.3; Shn3 inh set2: 12.2; MITF TRPM1 inh: -0.5

What do the screens show for `Cc1ccc(-n2c(C)c([N+](=O)[O-])c3ccc(O)c(CN(C)C)c32)cc1`?
HIF-2a inh: 8.3; LMP1 NFkB inh: inconclusive; TWEAK-Fn14 inh: 75.0*; TROY signal inh: 50.7*; Shn3 inh set2: 19.5; MITF TRPM1 inh: -6.3; Mdm2-MdmX confirm: 92.2*

Results for COC(=O)COc1ccc(S(=O)(=O)N2CCN(c3ccccc3F)CC2)cc1C ?
HIF-2a inh: 53.0*; LMP1 NFkB inh: -8.9; TWEAK-Fn14 inh: 19.7; TROY signal inh: 10.6; Shn3 inh set2: -56.6; MITF TRPM1 inh: 2.7; HIF-2a conf: 5.1; HIF-1a cs: -7.5

What do the screens show for `Cc1noc(C)c1-c1ccc(C(=O)N2CCN(C)CC2)c2occc12`?
HIF-2a inh: -1.9; TWEAK-Fn14 inh: 2.0; TROY signal inh: -3.8; Shn3 inh set2: -19.3

What do the screens show for `CS(=O)(=O)c1ccc(S(=O)CC(=O)OCc2ccccc2)c([N+](=O)[O-])c1` (stereo not drawn)?
HIF-2a inh: 91.0*; LMP1 NFkB inh: 49.0*; TWEAK-Fn14 inh: 89.6*; TROY signal inh: 56.5*; Shn3 inh set2: 97.0*; MITF TRPM1 inh: 82.6*; HIF-2a conf: 52.5*; HIF-1a cs: 105.8*

How did O=C(CCl)N(Cc1ccccc1)c1ccccc1 do in these assays?
HIF-2a inh: 27.8; LMP1 NFkB inh: 0.6; TWEAK-Fn14 inh: 24.0; TROY signal inh: -27.4; Shn3 inh set2: 17.2; MITF TRPM1 inh: 28.8; Mdm2-MdmX confirm: 102.7*

What do the screens show for `CNC(=O)CN(Cc1ccccc1)S(=O)(=O)c1ccccc1`?
HIF-2a inh: 21.9; LMP1 NFkB inh: 8.0; TWEAK-Fn14 inh: -12.9; TROY signal inh: -7.8; Shn3 inh set2: -13.0; MITF TRPM1 inh: 7.5

How did CCCS(=O)(=O)c1cnc(C2COc3ccccc3O2)nc1N (stereo not drawn) do in these assays?
HIF-2a inh: 81.2*; LMP1 NFkB inh: 70.7*; TWEAK-Fn14 inh: 102.1*; TROY signal inh: 80.9*; Shn3 inh set2: 62.9; MITF TRPM1 inh: 72.3*; HIF-2a conf: 89.2*; HIF-1a cs: 89.7*

How did O=C(O)CCSc1nc2ccccc2s1 do in these assays?
HIF-2a inh: 89.2*; LMP1 NFkB inh: 11.0; TWEAK-Fn14 inh: 91.6*; TROY signal inh: 68.6*; Shn3 inh set2: 42.6; MITF TRPM1 inh: 4.3; HIF-2a conf: 97.2*; HIF-1a cs: 91.7*

Results for CC(C)(C)c1ccc(CC(=O)N2CCC2(C)C(=O)NS(=O)(=O)c2ccc(Cl)s2)cc1 (stereo not drawn) ?
HIF-2a inh: 11.9; TWEAK-Fn14 inh: -0.4; TROY signal inh: -4.3; Shn3 inh set2: -6.6

How did COC(=O)[C@]12CCCCC=C1N(Cc1ccccc1)C(=O)[C@H](CC(=O)NCCC(C)C)C2 do in these assays?
HIF-2a inh: 20.1; TWEAK-Fn14 inh: -8.0; TROY signal inh: -19.0

How did O=C(O)C1OC1(c1ccccc1Cl)c1ccccc1Cl (stereo not drawn) do in these assays?
HIF-2a inh: 15.2; LMP1 NFkB inh: -6.0; TWEAK-Fn14 inh: 10.7; TROY signal inh: 4.4; Shn3 inh set2: 22.5; MITF TRPM1 inh: -0.9

How did CC(=O)Nc1cc(-c2ccc(N(C)C)cc2)cn2c(-c3ccc(F)c(Cl)c3)cnc12 do in these assays?
HIF-2a inh: -54.1; TWEAK-Fn14 inh: 9.1; TROY signal inh: -3.0; Shn3 inh set2: 0.8

Results for Cc1ccc(NC(=O)c2cc(N3C(=O)C=CC3=O)ccc2N2CCOCC2)cc1 ?
HIF-2a inh: 68.5*; LMP1 NFkB inh: 1.1; TWEAK-Fn14 inh: 15.5; TROY signal inh: -7.1; Shn3 inh set2: 42.0; MITF TRPM1 inh: 79.5*; HIF-2a conf: 68.5*; HIF-1a cs: 18.5

Results for COc1ccc(-c2cc3nc(-c4ccccc4)cc(N4CCCC(O)C4)n3n2)cc1 (stereo not drawn) ?
HIF-2a inh: 42.7*; LMP1 NFkB inh: 61.5*; TWEAK-Fn14 inh: 38.3; TROY signal inh: 11.9; Shn3 inh set2: 4.9; MITF TRPM1 inh: -14.3; HIF-2a conf: -10.9; HIF-1a cs: 90.3*

What do the screens show for `O=C(COC(=O)Cc1cccc(C(F)(F)F)c1)NC1CCS(=O)(=O)C1` (stereo not drawn)?
HIF-2a inh: 1.5; LMP1 NFkB inh: 1.0; TWEAK-Fn14 inh: 7.6; TROY signal inh: -12.2; Shn3 inh set2: -15.3; MITF TRPM1 inh: 2.4

How did COC(=O)c1cc(=O)n(Cc2ccco2)c(=Nc2ccc(F)c(Cl)c2)s1 do in these assays?
HIF-2a inh: 67.4*; LMP1 NFkB inh: -13.0; TWEAK-Fn14 inh: 41.3; TROY signal inh: 10.5; Shn3 inh set2: 27.7; MITF TRPM1 inh: -1.4; HIF-2a conf: 62.3*; HIF-1a cs: 105.3*

Results for COC(=O)c1[nH]c2ccc(Br)cc2c1NC(=O)CN1CCN(C2CCCCC2)CC1 ?
HIF-2a inh: 68.0*; LMP1 NFkB inh: -5.2; TWEAK-Fn14 inh: -11.9; TROY signal inh: -0.1; Shn3 inh set2: -5.2; MITF TRPM1 inh: 86.0*; Mdm2-MdmX confirm: 103.2*; HIF-2a conf: 9.1; HIF-1a cs: 103.6*

How did CCCOc1ccc(F)cc1-c1cc(C(=O)Nc2ccc(C(C)C)cc2)[nH]n1 do in these assays?
HIF-2a inh: 0.5; TWEAK-Fn14 inh: -31.1; TROY signal inh: -13.9; Shn3 inh set2: 16.1

Results for Cc1cc(NS(=O)(=O)c2c(C)[nH]c(=O)[nH]c2=O)ccc1Br ?
HIF-2a inh: 9.2; LMP1 NFkB inh: -6.6; TWEAK-Fn14 inh: 6.8; TROY signal inh: 4.0; Shn3 inh set2: -6.5; MITF TRPM1 inh: -2.1

How did Cc1cccc2sc(NNC(=O)c3ccc(S(=O)(=O)N4CC(C)CC(C)C4)cc3)nc12 (stereo not drawn) do in these assays?
HIF-2a inh: 48.3*; LMP1 NFkB inh: 37.6; TWEAK-Fn14 inh: 63.8*; TROY signal inh: 51.0*; Shn3 inh set2: inconclusive; MITF TRPM1 inh: 77.7*; Mdm2-MdmX confirm: 90.5*; HIF-2a conf: -3.8; HIF-1a cs: 100.4*

What do the screens show for `Cc1cc(C)c(C(=O)CC(=O)c2cccnc2)c(C)c1`?
HIF-2a inh: 10.2; LMP1 NFkB inh: 3.4; TWEAK-Fn14 inh: -24.6; TROY signal inh: 2.2; Shn3 inh set2: 27.8; MITF TRPM1 inh: 9.4

Compound activity as filed in PubChem BioAssay.
